Test results from the supplement of paper PMC11732987, “Enantioselective OTUD7B fragment discovery through chemoproteomics screening and high-throughput optimisation” (Communications Chemistry, 2025).

Legend:
Assay in all cases: log2 ratio of Biotin-Ahx-Ub-VS probe labelling (fragment/DMSO); higher = less target engagement (more negative = stronger competition), active = hit call of the paper (q ≤ 0.05, log2 ratio ≤ -1)
Settings in all cases: compound concentration: 200 uM; treatment time: 3 h
[1] = biological target: T1, ALG13 (UniProt Q9NP73)
T1 sequence (whole entry): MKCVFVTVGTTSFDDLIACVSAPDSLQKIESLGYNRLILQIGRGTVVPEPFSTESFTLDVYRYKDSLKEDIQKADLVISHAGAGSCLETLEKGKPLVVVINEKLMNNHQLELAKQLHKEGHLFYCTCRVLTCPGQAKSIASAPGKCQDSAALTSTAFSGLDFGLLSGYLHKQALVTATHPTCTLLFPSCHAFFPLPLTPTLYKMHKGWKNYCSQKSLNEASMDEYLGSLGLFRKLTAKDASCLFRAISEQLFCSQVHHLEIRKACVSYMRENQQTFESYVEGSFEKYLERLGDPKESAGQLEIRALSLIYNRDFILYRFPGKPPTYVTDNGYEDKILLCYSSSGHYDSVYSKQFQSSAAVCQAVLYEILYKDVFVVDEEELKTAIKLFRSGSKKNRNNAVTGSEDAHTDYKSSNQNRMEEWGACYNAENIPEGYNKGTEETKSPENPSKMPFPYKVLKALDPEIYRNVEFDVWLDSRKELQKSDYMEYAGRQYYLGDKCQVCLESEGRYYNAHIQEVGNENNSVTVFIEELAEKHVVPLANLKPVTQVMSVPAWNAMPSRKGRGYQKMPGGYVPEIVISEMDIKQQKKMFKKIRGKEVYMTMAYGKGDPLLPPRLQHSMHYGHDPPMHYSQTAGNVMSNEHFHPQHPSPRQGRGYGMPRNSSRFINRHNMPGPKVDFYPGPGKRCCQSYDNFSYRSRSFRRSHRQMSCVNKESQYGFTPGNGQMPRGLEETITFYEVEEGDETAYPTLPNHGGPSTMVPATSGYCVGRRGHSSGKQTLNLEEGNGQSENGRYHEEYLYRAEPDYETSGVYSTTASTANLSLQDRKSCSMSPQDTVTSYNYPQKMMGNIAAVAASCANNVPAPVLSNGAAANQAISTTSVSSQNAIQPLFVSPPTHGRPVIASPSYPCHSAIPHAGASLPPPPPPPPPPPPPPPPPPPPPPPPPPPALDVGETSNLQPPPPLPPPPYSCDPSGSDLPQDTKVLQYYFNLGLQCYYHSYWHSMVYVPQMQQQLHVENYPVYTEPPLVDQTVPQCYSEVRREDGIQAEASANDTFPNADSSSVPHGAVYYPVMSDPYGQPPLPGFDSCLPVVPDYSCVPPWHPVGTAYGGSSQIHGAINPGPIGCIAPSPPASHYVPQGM
How it was run: (§1)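 Fragment (200 µM) or vehicle was incubated for 3 h with triplicate HEK293T lysate samples of 495 µg, which were then treated with Biotin-Ahx-Ub-VS at 0.5 µM final for 1 h. Labelled DUBs were enriched on NeutrAvidin, digested with LysC and trypsin, and analysed by diaPASEF LC-MS/MS. Values are average log2 fragment/vehicle ratios from an unpaired t-test on global-median-normalised Spectronaut label-free quantities, using proteins with ≥2 unique peptides.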

[2] = biological target: ATXN3 (UniProt P54252)
ATXN3, sequence (P54252 whole entry): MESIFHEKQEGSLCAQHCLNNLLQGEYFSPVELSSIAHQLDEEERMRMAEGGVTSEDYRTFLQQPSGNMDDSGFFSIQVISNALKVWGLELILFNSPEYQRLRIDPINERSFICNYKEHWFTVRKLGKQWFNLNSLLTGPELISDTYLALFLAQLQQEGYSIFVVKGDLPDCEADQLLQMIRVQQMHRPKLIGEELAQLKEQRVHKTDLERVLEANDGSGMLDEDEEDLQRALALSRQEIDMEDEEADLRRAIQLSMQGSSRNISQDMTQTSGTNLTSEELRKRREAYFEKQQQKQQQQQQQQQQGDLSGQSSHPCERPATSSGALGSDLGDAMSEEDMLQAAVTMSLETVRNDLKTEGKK
How it was run: as §1

[3] = biological target: T2, BAP1 (UniProt Q92560)
T2 sequence (whole entry): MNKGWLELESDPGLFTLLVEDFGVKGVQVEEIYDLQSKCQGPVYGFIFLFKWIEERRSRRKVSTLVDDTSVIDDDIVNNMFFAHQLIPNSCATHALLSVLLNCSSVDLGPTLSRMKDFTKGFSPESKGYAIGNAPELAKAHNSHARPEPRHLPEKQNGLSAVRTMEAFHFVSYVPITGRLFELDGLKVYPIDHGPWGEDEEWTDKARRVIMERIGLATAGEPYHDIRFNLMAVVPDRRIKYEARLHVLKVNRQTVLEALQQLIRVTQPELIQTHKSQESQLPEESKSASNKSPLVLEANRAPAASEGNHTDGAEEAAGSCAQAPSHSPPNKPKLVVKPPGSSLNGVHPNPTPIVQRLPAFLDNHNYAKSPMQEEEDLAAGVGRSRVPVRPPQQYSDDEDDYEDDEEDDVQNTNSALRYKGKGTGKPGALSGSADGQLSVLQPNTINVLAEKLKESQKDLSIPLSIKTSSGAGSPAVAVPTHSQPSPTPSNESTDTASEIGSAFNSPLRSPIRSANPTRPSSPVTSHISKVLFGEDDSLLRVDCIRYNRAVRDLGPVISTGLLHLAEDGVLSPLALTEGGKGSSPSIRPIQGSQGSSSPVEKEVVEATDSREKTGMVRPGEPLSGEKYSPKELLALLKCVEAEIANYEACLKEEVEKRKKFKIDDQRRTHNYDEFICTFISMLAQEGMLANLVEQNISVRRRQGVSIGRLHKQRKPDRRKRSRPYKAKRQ
How it was run: as §1

[4] = biological target: EIF3F (UniProt O00303)
EIF3F, sequence (O00303 whole entry): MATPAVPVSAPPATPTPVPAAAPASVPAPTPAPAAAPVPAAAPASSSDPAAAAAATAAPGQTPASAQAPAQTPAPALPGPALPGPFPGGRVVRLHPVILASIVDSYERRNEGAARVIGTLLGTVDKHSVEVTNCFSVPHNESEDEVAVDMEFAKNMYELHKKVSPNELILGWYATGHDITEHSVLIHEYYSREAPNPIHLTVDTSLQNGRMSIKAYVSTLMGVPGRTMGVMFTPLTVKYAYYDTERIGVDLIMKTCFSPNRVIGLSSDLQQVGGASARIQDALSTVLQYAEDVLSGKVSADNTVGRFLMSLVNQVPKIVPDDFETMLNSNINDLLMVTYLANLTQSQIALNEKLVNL
How it was run: as §1

[5] = biological target: EIF3H (UniProt O15372)
EIF3H, sequence (O15372 whole entry): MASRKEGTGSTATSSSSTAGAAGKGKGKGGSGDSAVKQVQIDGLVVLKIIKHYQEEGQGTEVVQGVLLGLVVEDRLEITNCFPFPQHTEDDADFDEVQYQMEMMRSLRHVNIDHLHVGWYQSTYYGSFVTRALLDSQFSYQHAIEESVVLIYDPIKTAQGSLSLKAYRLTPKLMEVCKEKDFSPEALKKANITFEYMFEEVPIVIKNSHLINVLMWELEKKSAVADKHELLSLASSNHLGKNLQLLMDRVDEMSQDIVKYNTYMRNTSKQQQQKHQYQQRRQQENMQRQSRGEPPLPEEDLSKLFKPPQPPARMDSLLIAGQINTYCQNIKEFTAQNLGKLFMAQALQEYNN
How it was run: as §1

[6] = biological target: T3, FAM105A (UniProt Q9NUU6)
T3 sequence (whole entry): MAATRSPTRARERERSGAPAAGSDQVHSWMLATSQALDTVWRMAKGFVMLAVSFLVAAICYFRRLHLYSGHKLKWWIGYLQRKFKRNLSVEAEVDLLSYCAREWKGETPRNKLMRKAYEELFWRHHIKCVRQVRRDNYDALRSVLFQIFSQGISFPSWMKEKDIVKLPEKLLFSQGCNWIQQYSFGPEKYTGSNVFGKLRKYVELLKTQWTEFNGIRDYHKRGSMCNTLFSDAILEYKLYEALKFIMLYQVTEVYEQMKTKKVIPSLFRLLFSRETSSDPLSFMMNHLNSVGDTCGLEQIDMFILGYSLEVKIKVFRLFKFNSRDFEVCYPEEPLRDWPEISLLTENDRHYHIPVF
How it was run: as §1

[7] = biological target: OTUB1 (UniProt Q96FW1)
OTUB1, sequence (Q96FW1 whole entry): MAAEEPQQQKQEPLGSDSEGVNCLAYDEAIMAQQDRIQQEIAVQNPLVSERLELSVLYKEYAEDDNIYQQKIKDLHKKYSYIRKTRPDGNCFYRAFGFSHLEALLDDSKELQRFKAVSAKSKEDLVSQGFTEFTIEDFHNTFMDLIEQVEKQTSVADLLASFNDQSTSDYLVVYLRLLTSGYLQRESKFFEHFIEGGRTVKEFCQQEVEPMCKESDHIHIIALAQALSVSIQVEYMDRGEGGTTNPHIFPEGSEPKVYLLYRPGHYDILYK
How it was run: as §1

[8] = biological target: T4, OTUD4 (UniProt Q01804)
T4 sequence (whole entry): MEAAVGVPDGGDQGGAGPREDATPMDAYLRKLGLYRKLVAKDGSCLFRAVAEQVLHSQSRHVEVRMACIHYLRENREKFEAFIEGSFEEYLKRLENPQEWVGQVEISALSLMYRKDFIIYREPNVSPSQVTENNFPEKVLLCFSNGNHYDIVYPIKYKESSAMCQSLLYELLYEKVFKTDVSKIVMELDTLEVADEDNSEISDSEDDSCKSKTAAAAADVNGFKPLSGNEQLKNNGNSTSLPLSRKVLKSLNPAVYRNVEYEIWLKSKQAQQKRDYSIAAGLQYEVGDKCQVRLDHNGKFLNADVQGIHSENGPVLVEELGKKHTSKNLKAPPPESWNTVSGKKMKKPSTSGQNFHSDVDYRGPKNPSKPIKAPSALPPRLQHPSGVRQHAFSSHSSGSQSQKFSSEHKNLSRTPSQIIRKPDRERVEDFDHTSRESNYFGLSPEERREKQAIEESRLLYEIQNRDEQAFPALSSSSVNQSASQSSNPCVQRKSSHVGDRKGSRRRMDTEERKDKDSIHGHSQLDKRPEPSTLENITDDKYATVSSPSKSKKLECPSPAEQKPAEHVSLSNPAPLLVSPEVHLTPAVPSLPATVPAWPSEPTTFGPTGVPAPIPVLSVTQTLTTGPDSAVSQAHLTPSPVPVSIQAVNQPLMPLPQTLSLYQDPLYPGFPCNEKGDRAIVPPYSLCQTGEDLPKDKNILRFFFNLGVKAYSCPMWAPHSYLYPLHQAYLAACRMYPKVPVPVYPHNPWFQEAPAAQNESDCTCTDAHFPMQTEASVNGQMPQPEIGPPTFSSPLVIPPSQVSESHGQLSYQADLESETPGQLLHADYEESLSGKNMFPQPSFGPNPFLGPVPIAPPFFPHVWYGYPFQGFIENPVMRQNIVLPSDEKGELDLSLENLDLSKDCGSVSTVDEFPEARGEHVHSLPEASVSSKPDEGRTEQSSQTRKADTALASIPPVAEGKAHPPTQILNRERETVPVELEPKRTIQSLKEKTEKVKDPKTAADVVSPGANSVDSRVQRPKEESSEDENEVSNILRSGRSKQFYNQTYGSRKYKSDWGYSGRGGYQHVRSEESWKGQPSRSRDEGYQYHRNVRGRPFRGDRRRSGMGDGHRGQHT
How it was run: as §1

[9] = biological target: T5, OTUD5 (UniProt Q96G74)
T5 sequence (whole entry): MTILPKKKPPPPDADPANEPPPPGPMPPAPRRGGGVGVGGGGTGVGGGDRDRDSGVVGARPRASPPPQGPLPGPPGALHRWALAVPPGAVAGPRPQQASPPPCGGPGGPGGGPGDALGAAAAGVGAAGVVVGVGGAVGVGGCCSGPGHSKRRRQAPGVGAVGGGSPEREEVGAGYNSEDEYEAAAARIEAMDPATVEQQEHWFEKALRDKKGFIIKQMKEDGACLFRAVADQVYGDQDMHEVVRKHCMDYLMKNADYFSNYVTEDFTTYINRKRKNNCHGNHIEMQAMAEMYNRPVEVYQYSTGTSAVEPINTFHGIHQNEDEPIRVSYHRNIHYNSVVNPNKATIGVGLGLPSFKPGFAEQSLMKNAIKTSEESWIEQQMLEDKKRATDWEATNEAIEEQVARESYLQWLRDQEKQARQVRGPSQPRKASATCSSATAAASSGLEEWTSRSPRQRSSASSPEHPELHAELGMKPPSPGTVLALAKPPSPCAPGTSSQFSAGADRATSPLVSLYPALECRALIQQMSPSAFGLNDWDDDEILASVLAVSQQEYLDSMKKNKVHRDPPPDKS
How it was run: as §1

Measured: log2 ratio of Biotin-Ahx-Ub-VS probe labelling

O=C(CCl)Nc1ccc(Cl)c(F)c1
active: [2] -1.07 | [3] -3.03 | [8] -1.33
inactive: [1] 0.149 | [4] -0.0742 | [5] 0.246 | [6] -0.175 | [7] -0.259 | [9] -0.992
